# Reference: PubChem BioAssay
# Values without a mark were called inactive. For some assays here: Measured potencies and affinities stand elsewhere. Active and inactive are the calls of the source. Unless noted, how the calls were made is not given here.
# Experiments:
# [1] = antimalarial activity against Dd2 strain (AID 2302;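 active means growth inhibition above 50% at the single 2 µM test dose, taken to imply half-maximal potency below 2 µM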;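 further: 0% = DMSO untreated growth and 100% = chloroquine plus artemisinin killed control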); conditions: P. falciparum Dd2 in RBCs, LDH growth readout, 72 h; at 2 µM; stronger effect = higher value
# [2] = HepG2 cytotoxicity, primary screen, cytotoxicity control for P. falciparum antimalarial project, cell-based, ATP luminescence (AID 2303;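 active means inhibition above 50%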;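 further: 0% = DMSO wells and 100% = digitonin-killed cells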); conditions: HepG2 viability, 24-48 h, at 10 µM, stronger effect = higher value
# [3] = target: L-lactate dehydrogenase (Plasmodium falciparum (isolate CDC / Honduras)) (UniProt Q27743); experiment: PfLDH activity inhibition – cell lysate, 3D7 strain, counter-screen for P. falciparum growth inhibition project (AID 2304);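 further: 0% = vehicle and 100% = reference inhibitor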; conditions: P. falciparum 3D7 crude extract, LDH APAD/NBT absorbance; at 2 µM; stronger effect = higher value
# [4] = inhibition of 3D7 malaria parasite growth – strain 3D7 (AID 2306);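 further: 0% = DMSO wells and 100% = chloroquine plus artemisinin control wells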; conditions: P. falciparum 3D7 erythrocytic growth, LDH absorbance, 72 h; at 2 µM; stronger effect = higher value
# [5] = target: Calcium-dependent protein kinase 1 (Plasmodium falciparum (isolate 3D7)) (UniProt P62344); experiment: PfCDPK1 kinase inhibitors, biochemical, TCAMS library (AID 1159585; cut-off not given, nearly all actives have IC50 up to about 0.98 µM;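 further: inhibitors leave more ATP so luminescence rises with inhibition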); conditions: recombinant PfCDPK1, Kinase-Glo ATP depletion luminescence
# [6] = target: Plasmodium falciparum protein kinase 6 (PK6, PF3D7_1337100) (UniProt Q8IDW1); experiment: PfPK6 kinase inhibitors, biochemical, TCAMS library (AID 1159586); conditions: recombinant PfPK6, Kinase-Glo ATP depletion luminescence
# [7] = target: Protein kinase 7 (PK7), Plasmodium falciparum 3D7 (PF3D7_0213400) (UniProt Q7YTF7); experiment: inhibition of Plasmodium PK7 catalytic activity – biochemical, TCAMS antimalarial set, Kinase-Glo luminescence (AID 1159587); conditions: recombinant PfPK7, Kinase-Glo ATP depletion luminescence
# [8] = target: Calcium-dependent protein kinase 4 (Plasmodium falciparum (isolate 3D7)) (UniProt Q8IBS5); experiment: PfCDPK4 kinase inhibitors, biochemical, TCAMS library (AID 1159588; cut-off not given, nearly all actives have IC50 up to about 0.91 µM); conditions: recombinant PfCDPK4, Kinase-Glo ATP depletion luminescence
# Chain of Calcium-dependent protein kinase 4 (Plasmodium falciparum (isolate 3D7)) (Q8IBS5 whole entry, looked up): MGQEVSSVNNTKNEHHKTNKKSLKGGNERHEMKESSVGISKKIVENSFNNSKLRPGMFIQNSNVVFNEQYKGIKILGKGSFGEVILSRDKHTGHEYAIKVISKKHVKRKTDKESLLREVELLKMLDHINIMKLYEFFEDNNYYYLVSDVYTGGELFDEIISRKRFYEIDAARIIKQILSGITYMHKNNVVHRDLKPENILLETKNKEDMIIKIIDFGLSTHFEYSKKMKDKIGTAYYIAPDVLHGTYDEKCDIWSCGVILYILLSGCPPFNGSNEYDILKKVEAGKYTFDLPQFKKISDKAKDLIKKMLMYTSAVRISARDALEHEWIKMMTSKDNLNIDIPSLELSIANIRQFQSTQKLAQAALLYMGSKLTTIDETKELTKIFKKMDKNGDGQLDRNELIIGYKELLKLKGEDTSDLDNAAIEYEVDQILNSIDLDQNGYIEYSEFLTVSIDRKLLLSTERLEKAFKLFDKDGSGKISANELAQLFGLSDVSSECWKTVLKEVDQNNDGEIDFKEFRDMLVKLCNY
# Chain of L-lactate dehydrogenase (Plasmodium falciparum (isolate CDC / Honduras)) (Q27743 whole entry, looked up): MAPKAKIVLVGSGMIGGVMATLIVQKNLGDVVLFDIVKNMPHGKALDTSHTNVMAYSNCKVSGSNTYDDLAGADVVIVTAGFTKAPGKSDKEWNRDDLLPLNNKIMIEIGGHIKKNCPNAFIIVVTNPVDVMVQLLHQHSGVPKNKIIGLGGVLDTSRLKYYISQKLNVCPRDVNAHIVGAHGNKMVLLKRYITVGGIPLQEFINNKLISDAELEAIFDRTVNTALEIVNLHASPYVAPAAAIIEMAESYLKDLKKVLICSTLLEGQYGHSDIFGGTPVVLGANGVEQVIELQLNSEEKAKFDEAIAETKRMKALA
# Chain of Protein kinase 7 (PK7), Plasmodium falciparum 3D7 (PF3D7_0213400) (Q7YTF7 1-343): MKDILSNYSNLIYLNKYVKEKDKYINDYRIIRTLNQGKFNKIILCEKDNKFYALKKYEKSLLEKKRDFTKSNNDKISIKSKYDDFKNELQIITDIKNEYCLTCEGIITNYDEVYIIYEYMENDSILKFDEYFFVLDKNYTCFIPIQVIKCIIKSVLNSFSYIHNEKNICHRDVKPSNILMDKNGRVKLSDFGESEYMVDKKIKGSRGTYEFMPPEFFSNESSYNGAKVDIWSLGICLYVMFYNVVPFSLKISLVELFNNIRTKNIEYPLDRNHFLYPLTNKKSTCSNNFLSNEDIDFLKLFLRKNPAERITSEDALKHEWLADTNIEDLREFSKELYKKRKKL
# Chain of Calcium-dependent protein kinase 1 (Plasmodium falciparum (isolate 3D7)) (P62344 whole entry, looked up): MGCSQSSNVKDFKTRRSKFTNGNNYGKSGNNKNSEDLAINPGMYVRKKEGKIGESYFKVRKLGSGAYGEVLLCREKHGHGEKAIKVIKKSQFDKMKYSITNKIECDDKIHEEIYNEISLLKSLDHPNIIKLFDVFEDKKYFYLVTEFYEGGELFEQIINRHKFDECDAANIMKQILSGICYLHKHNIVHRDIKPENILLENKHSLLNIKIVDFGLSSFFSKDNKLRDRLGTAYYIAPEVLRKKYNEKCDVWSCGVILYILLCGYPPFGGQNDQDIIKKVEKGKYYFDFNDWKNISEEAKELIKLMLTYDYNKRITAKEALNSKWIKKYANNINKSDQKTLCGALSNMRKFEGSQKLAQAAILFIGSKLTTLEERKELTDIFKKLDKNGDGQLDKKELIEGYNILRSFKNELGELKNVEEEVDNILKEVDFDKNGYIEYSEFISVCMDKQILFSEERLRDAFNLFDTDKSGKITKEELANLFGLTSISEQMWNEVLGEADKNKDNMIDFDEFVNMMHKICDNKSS
# Chain of Plasmodium falciparum protein kinase 6 (PK6, PF3D7_1337100) (Q8IDW1 1-305): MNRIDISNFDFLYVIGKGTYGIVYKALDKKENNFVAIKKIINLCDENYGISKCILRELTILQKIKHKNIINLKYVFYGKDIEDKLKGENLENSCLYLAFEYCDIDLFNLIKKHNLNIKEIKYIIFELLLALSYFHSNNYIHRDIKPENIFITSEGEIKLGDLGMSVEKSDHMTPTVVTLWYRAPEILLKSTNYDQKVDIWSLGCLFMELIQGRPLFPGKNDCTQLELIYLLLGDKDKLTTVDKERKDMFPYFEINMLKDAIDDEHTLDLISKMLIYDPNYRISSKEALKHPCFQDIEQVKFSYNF
Structure (SMILES),growth inhibition [1],inhibition [2],inhibition [3] [%],growth inhibition [4],outcome [5],outcome [6],outcome [7],outcome [8]
Cc1cccc2[nH]c(-c3cccc(-c4ccc(NC(=O)c5cnccc5C(F)(F)F)cc4)c3)nc12,37%,60% (active),-3,100% (active),inactive,inactive,inactive,inactive
Cc1ccc(N2CCN(CCCCNC(=O)c3ccc(NC(=O)c4ccc(Cl)cc4)cc3)CC2)c(C)c1,20%,30%,7,95% (active),inactive,inactive,inactive,inactive
O=C(Nc1ccccc1)N(Cc1ccc(-c2cccc(CNCc3ccc4c(c3)OCO4)c2)cc1)C1CCN(Cc2ccccc2)CC1,65% (active),29%,-1,100% (active),inactive,inactive,inactive,inactive
CC(=O)Nc1ccc(S(=O)(=O)Nc2ccc(Nc3nc(C)cc(N(C)C)n3)cc2)cc1,22%,-2%,-1,100% (active),inactive,inactive,inactive,inactive
Cc1ccc(/C=C/C(=O)NCCCCCN2CCCN(C(=O)Nc3ccc(Cl)c(Cl)c3)CC2)cc1,1%,24%,2,95% (active),inactive,inactive,inactive,inactive
CC1(C)CNCc2cc(NC(=O)/C=C/c3ccc(Cl)cc3)ccc21,26%,23%,-9,82% (active),inactive,inactive,inactive,inactive
Cc1ccnc(Nc2nc(-c3ccccn3)cs2)c1,87% (active),45%,-4,100% (active),inactive,inactive,inactive,inactive
N#Cc1ccc(CN2CCC(Oc3ccc(NC(=O)c4cccs4)cc3)C2)cc1 (stereo not given),65% (active),5%,1,82% (active),inactive,inactive,inactive,inactive
CCCNCc1ccc(-c2ccc(CN(C(=O)c3nn(-c4ccccc4)nc3C)C(C)CN(C)C)cc2)nc1 (stereo not given),95% (active),27%,-8,95% (active),inactive,inactive,inactive,inactive
CCOc1cc(Cc2cnc(N)nc2N)cc(OCC)c1O,-1%,6%,3,89% (active),inactive,inactive,inactive,inactive
c1csc(-c2nc(N3CCCCC3)ncc2-c2ccsc2)n1,72% (active),-5%,-3,89% (active),inactive,inactive,inactive,inactive
NCc1cccc(-c2cccc(CNC3CCN(Cc4ccccc4)CC3)c2)c1,45%,9%,2,100% (active),inactive,inactive,inactive,inactive
NC(N)=NN=CC(=O)Nc1ccc(C(F)(F)F)cc1,9%,5%,1,100% (active),inactive,inactive,inactive,inactive
CCc1ccc(O)c(-c2cc(C(=O)Nc3cccnc3)[nH]n2)c1,99% (active),-4%,-7,98% (active),inactive,inactive,inactive,inactive
CCCCCc1ccc(NC(=O)Nc2ccc(Cn3ncc(N4CCCNCC4)c(Cl)c3=O)cc2)cc1,23%,15%,3,87% (active),inactive,inactive,inactive,inactive
Cc1cccc(CNc2nccc3[nH]c4ccccc4c23)c1,51% (active),14%,0,92% (active),inactive,inactive,inactive,inactive
c1cc(C2=N[C@H]3CCCC[C@@H]3N2)ccc1OCCCOc1ccc(C2=N[C@@H]3CCCC[C@H]3N2)cc1,64% (active),-7%,-3,99% (active),inactive,inactive,inactive,inactive
CCCCNC[C@@H](O)[C@H](Cc1ccccc1)NC(=O)c1cc(NCC)cc(N2CCCCS2(=O)=O)c1,98% (active),11%,2,99% (active),inactive,inactive,inactive,inactive
Nc1cccc(C=CC(=O)Nc2ccnc3ccccc23)c1,60% (active),7%,-1,98% (active),inactive,inactive,inactive,inactive
Cc1ccc(Cn2ncc(N3C[C@@H](C)N[C@@H](C)C3)c(Cl)c2=O)cc1NC(=O)Nc1ccc(-c2ccccc2)cc1,29%,51% (active),-2,100% (active),inactive,inactive,inactive,inactive

Structure (SMILES),growth inhibition [1],inhibition [2],inhibition [3] [%],growth inhibition [4],outcome [5],outcome [6],outcome [7],outcome [8]
COc1cc2ncnc(Nc3ccc4nc(Cc5ccccc5)[nH]c4c3)c2cc1OC,28%,-9%,0,87% (active),inactive,inactive,inactive,inactive
Cc1ccc(C)c(NC(=O)Nc2ccc(Nc3nc(C)cc(N4CCOCC4)n3)cc2)c1,48%,88% (active),0,98% (active),inactive,inactive,inactive,inactive
c1ccc(CN2CCN(CCNc3c4ccccc4nc4ccccc34)CC2)cc1,97% (active),44%,9,100% (active),inactive,inactive,inactive,inactive
O=c1cc(NCCCNCc2ccc(Cl)c(Cl)c2)[nH]c2ccc(Oc3ccccc3)cc12,29%,1%,2,92% (active),inactive,inactive,inactive,inactive
C=CCOc1ccc(C(=O)Nc2nonc2-c2ccc(OC)c(OC)c2)cc1,91% (active),2%,-5,100% (active),inactive,inactive,inactive,inactive
O=C(Oc1ccc(C2CNCCc3c2cc(OC(=O)c2ccc(O)cc2)c(OC(=O)c2ccc(O)cc2)c3Cl)cc1)c1ccc(O)cc1 (stereo not given),60% (active),-2%,0,90% (active),inactive,inactive,inactive,inactive
Cc1cccc2[nH]c(-c3ccc(-c4ccc(CNCCCNS(C)(=O)=O)cc4)s3)nc12,4%,13%,3,99% (active),inactive,inactive,inactive,inactive
CCOc1ccc(NC(=O)c2ccc(CN3CCCN(Cc4cccc(O)c4)CC3)cc2)cc1,9%,44%,0,85% (active),inactive,inactive,inactive,inactive
CC(C)(C)OC(=O)[C@H](CC(N)=O)NC(=O)c1ccc(-c2ccc(-c3nc4ccc(C(F)(F)F)cc4[nH]3)s2)cc1,88% (active),62% (active),-2,94% (active),inactive,inactive,inactive,inactive
COc1ccc(CNc2ccc3nc(N)nc(N)c3c2)cc1,84% (active),39%,-4,99% (active),inactive,inactive,inactive,inactive
CCCCCCCNCCNc1cc(C)nc2ccccc12,99% (active),58% (active),-4,100% (active),inactive,inactive,inactive,inactive
Cc1cc(NCCc2ccccc2)nc(/N=C(\N)Nc2cccc([N+](=O)[O-])c2)n1,101% (active),21%,-2,102% (active),inactive,inactive,inactive,inactive
COc1ccc2c(Nc3ccc(N4CCN(C)CC4)cc3)cc(C)nc2c1,9%,23%,-2,101% (active),inactive,inactive,inactive,inactive
O=C(Nc1cccc(C(F)(F)F)c1)c1cccc(S(=O)(=O)NCC2CCCN(Cc3ccccc3)C2)c1 (stereo not given),3%,17%,2,94% (active),inactive,inactive,inactive,inactive
Oc1ccc(-c2cc(COc3ccccc3C(F)(F)F)c(C3=CCNCC3)cc2COc2ccccc2C(F)(F)F)cc1,62% (active),18%,3,100% (active),inactive,inactive,inactive,inactive
Oc1ccc(CCNc2nc(NCc3ccccc3-c3cccc(Cl)c3)nc(N3CCNCC3)n2)cc1,11%,15%,-3,84% (active),inactive,inactive,inactive,inactive
O=C(Nc1ccc(Cl)cc1)c1ccc(CN2CCCN(Cc3cccc(O)c3)CC2)cc1,69% (active),52% (active),4,100% (active),inactive,inactive,inactive,inactive
CC(=O)NCCNc1nccc(N2CCc3ncnc(Nc4ccc(OCc5ccccn5)c(Cl)c4)c3C2)n1,99% (active),-12%,10,99% (active),inactive,inactive,inactive,inactive
Cc1ccccc1C1CCN(C2CCC(NC(=O)c3ccc(-c4ccccc4)s3)CC2)CC1 (stereo not given),84% (active),26%,0,101% (active),inactive,inactive,inactive,inactive
Cc1ccc(NC(=O)c2cc(Br)cc(N3CCC(N(C)C)CC3)c2)cc1F,80% (active),23%,-3,100% (active),inactive,inactive,inactive,inactive
